A selection: hits, their analogues and other compounds. The true share with any hit is near 3%.
Sm TGR block = qHTS Assay for the Inhibitors of Schistosoma Mansoni Peroxiredoxins. Schistosoma mansoni thioredoxin glutathione reductase (TGR), Q962Y6. 360,000 compounds, 3% hits. AID 485364, 2010. purified TGR, DTNB reduction, TNB absorbance 405 nm. Potency, µM (doses to about 114 µM), most hits filed as inhibitors; further: nearly all actives have a fitted effect of over 60% in size
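TGR 20 nM + NADPH 100 uM (dispensed conc.), cpd preinc 15 min RT; start with NADPH (500 uM addition) then DTNB (15 mM addition). Kinetic TNB absorbance, 405 nm filter. Four-parameter Hill fit across titration.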
Tb PYK inh = qHTS of Trypanosoma Brucei Inhibitors; pyruvate kinase (Trypanosoma brucei), Q57TT1; TbPYK enzyme, Kinase-Glo Plus ATP luminescence, 45 min; Potency, µM (titrated, usually from 76.8 µM), most hits filed as inhibitors; 410,000 compounds, 0.12% hits; AID 624173, 2012; further: nearly all actives have a fitted effect of over 50% in size
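ADP (130 uM final) triggers the TbPYK reaction after compound addition; incubation is 45 min at room temperature. Kinase-Glo Plus is then added and luminescence imaged. Normalized data are fitted to concentration-effect curves.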
RE007 growth inh = qHTS Assay for Inhibitors of the HIV-1 protein Vpr; 360,000 compounds, 0.21% hits; S. pombe RE007 Vpr strain, BacTiter-Glo ATP luminescence, 24 h; Potency, µM (titrated, usually from 92.2 µM), usual class: inhibitors; active means well fitted falling curve with a large enough effect; inconclusive means small, poorly fitted or top-dose-only effect; inactive means no such curve, though single readings can be large or run the other way; further: nearly all actives have a fitted effect of over 50% in size
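Fission yeast RE007 carrying one integrated HIV-1 vpr copy, seeded at OD 0.01 in PMG+AL medium with 23 nL pinned compound. Grown 24 h at 30 degrees; viability read by BacTiter-Glo luminescence after 5 min.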
LmPK inhibitor = qHTS Assay for Inhibitors of Leishmania Mexicana Pyruvate Kinase (LmPK); Potency, µM (highest dose often 57.5 µM), most hits filed as inhibitors; purified LmPK, Kinase-Glo ATP luminescence, 1 h; 290,000 compounds, 0.37% hits; Q27686; AID 1721, 2009
Target sequence (Q27686 whole entry, looked up): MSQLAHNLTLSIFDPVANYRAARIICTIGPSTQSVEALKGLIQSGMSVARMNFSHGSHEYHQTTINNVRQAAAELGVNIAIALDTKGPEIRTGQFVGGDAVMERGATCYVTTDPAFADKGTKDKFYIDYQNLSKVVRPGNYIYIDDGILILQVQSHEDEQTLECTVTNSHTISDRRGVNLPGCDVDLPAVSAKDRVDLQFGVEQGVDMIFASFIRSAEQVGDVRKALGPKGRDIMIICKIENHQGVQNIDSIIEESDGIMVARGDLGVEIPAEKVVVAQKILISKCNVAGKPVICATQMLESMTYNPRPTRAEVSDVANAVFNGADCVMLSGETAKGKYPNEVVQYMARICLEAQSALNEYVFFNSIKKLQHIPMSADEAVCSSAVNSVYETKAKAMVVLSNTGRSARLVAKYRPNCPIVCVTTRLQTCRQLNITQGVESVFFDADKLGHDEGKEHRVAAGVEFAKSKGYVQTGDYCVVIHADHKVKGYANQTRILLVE
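Pyruvate kinase activity monitored as ATP production (luciferase luminescence). Conditions: 0.1 nM enzyme, 0.5 mM PEP, 0.1 mM ADP, 1 h, RT; normalized against uninhibited and no-enzyme wells.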
Numbers stand for hits; . = inactive; ? = inconclusive; / = no result shown; [ ] = remark or other dose. Unless noted, the call rests on the fitted dose curve; in most records, active means well fitted curve in the direction sought with a large enough effect; inconclusive means small, poorly fitted or top-dose-only effect, or another doubt; inactive means no such curve, though single readings can be large; an effect the other way counts as inactive or inconclusive.

SMILES	Sm TGR block	Tb PYK inh	RE007 growth inh	LmPK inhibitor
Oc1cccc(C=Nc2cccc3ccccc23)c1O	7.94µM	?	.	.
Cc1ccccc1NC(=O)CCN1C(=O)c2ccccc2Sc2ncccc21	.	.	/	/
CCc1nnc2n1N(C(C)=O)C(c1ccc(C(C)(C)C)cc1)=C(C(C)=O)S2	.	.	/	/
CN1C=C/C(=C\c2cc[n+](C)c3ccccc23)c2ccccc21	.	.	3.16µM	.
CCc1ccc(NC(=O)CC2C(=O)N(c3cccc(C)c3)C(=O)N2Cc2ccco2)cc1 (stereo not given)	44.7µM	.	/	/
O=C(c1csnn1)N1CCC2(CC1)CN(c1ccccn1)C2	/	.	/	/
COc1ccc(Cl)cc1NC(=S)NCc1ccccn1	.	.	.	.
CCOc1ccc(Nc2nn(-c3ccc(OC(F)(F)F)cc3)nc2C(C)=O)cc1	.	.	/	/
C[N+]1=C(/C=C/Nc2ccccc2Cl)C(C)(C)c2ccccc21	.	.	.	.
Cc1nnc(Sc2nc3ccccc3o2)c2ccccc12	32µM	.	.	.
Nc1cccc2c1C(=O)N(C(=O)/C=C/c1cccc(F)c1)C2=O	6.31µM	.	?	.
COc1ccc(Cl)cc1NC(=S)NCCc1ccc(S(N)(=O)=O)cc1	2.8µM	.	.	.
CCOC(=O)CSc1nc2ccccc2c(=O)n1CCc1ccc(OC)c(OC)c1	.	.	/	/
CNc1nc(Oc2cccc(NC(C)=O)c2)c2sccc2n1	/	.	.[18.4 µM]	/
CCCCS(=O)(=O)c1oc(-c2ccc(F)cc2)nc1S(=O)(=O)c1ccc(C)cc1	3.16µM	.	/	/
COC(=O)c1c(NC(=O)C(C)(C)C)sc2c1C(C(=O)OC)CC2 (stereo not given)	32µM	.	.	.
CC1(C)CC2CC(C)(CN2Cc2c(O)ccc3ccccc23)C1 (stereo not given)	6.3µM	.	.	.
CCOC(=O)CN1c2ccccc2NC(=O)CC1C (stereo not given)	31.6µM	.	.	.
COc1cccc(NC(=O)N2CCN3CCCCC3C2)c1 (stereo not given)	.	.	/	/
Cc1ccc(Cl)cc1-n1c(CCC(=O)O)ccc1-c1cccs1	40µM	.	/	/
Cc1c(Cl)cccc1NS(=O)(=O)c1ccc2c(c1)C1C=CCC1C(c1ccc(C(=O)O)cc1)N2 (stereo not given)	20µM	.	.	.
COc1ccc(C(C)=O)cc1COC(=O)c1cc(=O)c2ccccc2o1	1.78µM	.	?	.
O=C(c1cccc(F)c1)N1CCC[C@@]2(CCN(c3ccccn3)C2)C1	/	.	/	/
O=C1/C(=C/c2ccccc2)CCCc2ccccc21	.	.	.	?
COC(=O)N/N=C(C)\C=C\c1ccco1	44.7µM	.	.	.
SMILES	Sm TGR block	Tb PYK inh	RE007 growth inh	LmPK inhibitor
COc1ccc(-c2cc(CNc3nc4cc(-c5ccccc5C)sc4c(=O)n3C)on2)cc1	/	.	.	/
COc1cccc(/C(O)=C2/C(=O)C(=O)N(c3cc(C)on3)C2c2cccs2)c1 (stereo not given)	?	.	.	.
Cc1cc(N2C(=O)C(=O)/C(=C(/O)c3ccccc3)C2c2cccs2)no1 (stereo not given)	39.8µM	.	.	.
Nc1c(C(=O)Nc2ccccc2F)sc2nc(-c3ccco3)ccc12	2.8µM	.	.	.
CCOC(=O)c1c(-c2ccc(C)o2)csc1NC(=O)CSc1ncn[nH]1	20µM	?	.	.
CC(=O)N1C[C@H]2CON(C)[C@H]2C[C@H]1c1ccccc1	/	.	.	/
COc1cc(OC)c(NC(=O)CCn2cnc3onc(-c4ccc(F)cc4)c3c2=O)cc1Cl	.	.	/	/
CCn1c(CSc2nc3ccccc3s2)nc2ccccc21	.	.	?	.
Cc1cc(Cl)ccc1-n1c(CCC(=O)O)ccc1-c1cccs1	28µM	.	/	/
Cn1c(SCC(=O)N2CCCC2)nc2cccnc21	40µM	.	.	.
N#CCCN(Cc1ccccc1)C(CCc1ccccc1)C(=O)NC1CCCCC1 (stereo not given)	/	.	.	/
CCC(=O)OCCNc1cc(Sc2nccn2C)c2nonc2c1[N+](=O)[O-]	0.71µM	.	.	.
Cc1ccc([C@@H]2C[C@H]3CN(Cc4cccc(Cl)c4)C(=O)[C@]34CCCN24)o1	?	.	.	.
COC(=O)c1cccc(NC(=O)c2nsc3ccccc23)c1	.	.	/	/
CCCC(=O)OCCNc1cc(Sc2nc3ccccc3[nH]2)c2nonc2c1[N+](=O)[O-]	0.5µM	.	.	.
Cc1cccc([C@@H]2C[C@H]3CN(Cc4cccc(Cl)c4)C(=O)[C@]34CCCN24)n1	28µM	?	.	.
Cc1nnc(NC(=O)CSc2nnc(-c3ccco3)n2C(C)C)s1	.	.	.	.
NS(=O)(=O)c1ccc(Sc2ccccn2)c([N+](=O)[O-])c1	.	.	.	.
C=CC1CN2CCC1CC2[C@@H](O)c1ccnc2ccc(OC)cc12 (stereo not given in full)	/	.	/	/
CN1C(=O)C(CC(=O)Nc2ccc(Cl)cc2)N(Cc2ccco2)C1=S (stereo not given)	10µM	.	.	.
Cc1oc(-c2ccccc2)nc1CS(=O)CC(=O)NC1CCCCCC1 (stereo not given)	7.08µM	.	.	.
Cc1[nH]c2ccccc2c1C1=CC(=O)C=CC1=O	/	3.98µM	25.1µM	/
CCCC(=O)c1cc(CP(=O)(OCC)OCC)oc1C	28.2µM	?	.	.
CCOC(=O)c1c(C)[nH]c(C)c1S(=O)(=O)NCC(=O)Nc1cccc(SC)c1	.	.	/	/
COc1ccc(C2=NCC(=O)N(CC(=O)NCc3ccco3)c3sc4c(c32)CCCC4)cc1	?	.	.	.
SMILES	Sm TGR block	Tb PYK inh	RE007 growth inh	LmPK inhibitor
O[C@@H](CNC[C@H](O)[C@H]1CCc2cc(F)ccc2O1)[C@@H]1CCc2cc(F)ccc2O1	/	.	/	/
O=C(NCc1ccccc1)c1ccc(NC(=O)c2ccco2)cc1	.	.	.	.
Cc1ccc(NCc2nnc(SCC(=O)NCc3ccco3)n2CC2CCCO2)cc1Cl (stereo not given)	50.1µM	.	.	.
CCOC(=O)N1CCC(NC(=O)CS(=O)Cc2nc(-c3ccccc3C)oc2C)CC1 (stereo not given)	12.6µM	.	.	.
Cc1ccc2c(CN3CCCCC3CCO)cc(=O)oc2c1 (stereo not given)	25.1µM	.	.	.
CCOC(=O)c1c(NC(=O)CSc2ncn[nH]2)sc(C(C)=O)c1C	?	.	.	.
O=C(Nc1nc2ccccc2n1CCN1CCOCC1)c1cccc([N+](=O)[O-])c1	/	.	/	/
CC(=O)c1ccc2c(c1)C1C=CCC1C(c1cc3c(cc1Br)OCO3)N2 (stereo not given)	.	.	.	/
COc1cc(OC)c(OC)cc1/C=C/c1cc(C(=O)O)c2ccccc2n1	.	.	.	.
Oc1ccc(C(c2nnnn2CCc2ccccc2)N2CCN(c3nc4ccccc4s3)CC2)cc1 (stereo not given)	8.91µM	.	.	.
